Compound activity (PubChem)
Sampled rows, rich in hits. Any-hit rate of the full collection: about 8%.
HCV inhibitor – inhibitors of hepatitis C virus infection; Potency, µM (highest dose often 41.8 µM), without a hit: top-dose activity change, negative = inhibition, hits mostly inhibitors; 340,000 compounds, 3.4% hits; AID 651820; Huh7.5.1 HCVcc-Cre infection, luciferase reporter, 44 h; active = well fitted inhibition curve with a large enough effect; inconclusive = small, poorly fitted or top-dose-only effect, or another doubt; inactive = no such curve, though single readings can be large or run the other way; also: potency is read from the fitted curve at half-maximal effect; % is scaled to controls: 0 for no effect and ±100 for the full control effect
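HCVcc-Cre virus at an moi near 0.5 was added right after compound to cells cultured 4 h from seeding (1,000 cells/well). Luciferase activity was determined 44 h later, 15 min after substrate addition at RT.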
FMDV antiviral – antivirals against foot and mouth disease virus | FMDV antiviral cell-based qHTS | Potency, µM (series often up to 57.9 µM), inactives show at the top dose activity change, negative = inhibition, usual class: inhibitors | 410,000 compounds, 1.2% hits; calls by dose curve; tested in HEK293T cells; also: read-out not given here; potency is read from the fitted curve at half-maximal effect; % is scaled to controls: 0 for no effect and ±100 for the full control effect; nearly all actives have a fitted effect of over 45% in size
Lassa entry inh – inhibitors of Lassa virus binding or cell entry. Potency, µM (doses to about 37.9 µM), for the others: at the top dose activity change, negative = inhibition, most hits filed as inhibitors. Lassa virus pseudotype entry inhibition, cell reporter. 300,000 compounds, 1.2% hits; calls by dose curve; tested in HEK293 cells; also: potency is read from the fitted curve at half-maximal effect; % is scaled to controls: 0 for no effect and ±100 for the full control effect; nearly all actives have a fitted effect of over 50% in size
MARV entry inh – Marburg virus entry inhibition; Marburg virus pseudotyped entry inhibition, cell reporter; Potency, µM (doses to about 37.8 µM), without a hit: at the top dose activity change, negative = inhibition, usual class: inhibitors; 300,000 compounds, 1.8% hits; AID 540276; calls by dose curve; tested in HEK293 cells; also: potency is read from the fitted curve at half-maximal effect; % is scaled to controls: 0 for no effect and ±100 for the full control effect
HCMV antiviral – blocks human cytomegalovirus replication. HFF cells, HCMV-luciferase reporter, 72 h; hits give low values. activity change, negative = inhibition, % at 57.5 µM. 410,000 compounds, 4.5% hits. AID 1259415; in the data active = activity change below about -60%; inconclusive = no clear call, values can overlap the other calls; inactive = above about -39%; also: % is scaled to controls: 0 for no effect and ±100 for the full control effect
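Luciferase read-out from HCMV-luciferase-infected HFFs (MOI 1 PFU/cell) 72 h post infection at 37C; compounds added after 16 h cell attachment; activity normalized between buffer-only basal and Salinomycin (10uM) inhibitor controls.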
SARS PLP yeast – blocks SARS-CoV papain-like protease in a yeast assay; S. cerevisiae expressing SARS-CoV PLpro, growth rescue; Potency, µM (titrated, usually from 32.9 µM), for inactives: top-dose activity, positive = growth rescue, hits mostly activators; 330,000 compounds, 0.19% hits; AID 485353; calls by dose curve; also: potency is read from the fitted curve at half-maximal effect; 0% is about no effect; nearly all actives have a fitted effect of over 55% in size
* = called active by the depositor; u = inconclusive; x = no result shown; + = active, no number; ! = not active in a repeat; [ ] = another dose, or the depositor's remark.

SMILES	HCV inhibitor	FMDV antiviral	Lassa entry inh	MARV entry inh	HCMV antiviral	SARS PLP yeast
Cc1cnc(-n2ncc(C(=O)NCC3COCCO3)c2C2CC2)nc1-c1cccs1 (stereo not drawn)	x	19%	x	x	x	x
CN(C)S(=O)(=O)c1cccc(C(=O)OCC(=O)Nc2sccc2C(N)=O)c1	u	14µM*	-6%	u	35	5%
CCOc1ccc(C(=O)NCc2nc3cccnc3n2Cc2cccc(OC)c2)cc1	x	-14%	36%[46.1 µM]	x	-3	x
CC(NC(=O)c1cc(COc2ccccc2)on1)c1nccs1 (stereo not drawn)	0%	13%	u	u	0	1%
CN(C)CCCCOc1ccc(Br)cc1Cl	10µM*	2%	-17%	u	14	1%
CC(C)(C)C(=O)NC1(C(F)(F)F)C(=O)Nc2c1c(=O)[nH]c(=O)n2-c1ccccc1 (stereo not drawn)	x	-10%	4%[46.1 µM]	4%[46.1 µM]	7	x
Cc1cc(=O)oc2c3c(cc(OCC(=O)NCC(=O)O)c12)OC(C)(C)CC3	-9%	0%	x	x	0	2%
COc1ccc([C@@H]2[C@@H](C(=O)N3CCOCC3)CC(=O)N2C(=O)C2CC2)cc1	x	x	x	x	11	x
COc1ccccc1-c1noc(-c2ccc(NC3CCCC3)c([N+](=O)[O-])c2)n1	x	51%	-11%[46.1 µM]	-12%[46.1 µM]	94	x
COc1cccc(Cn2c3ccc(NC(=O)CCc4ccc(F)cc4)cc3c(=O)n2C)c1	x	-26%	x	x	-85*	x
CCCN1CNC(=S)N(Cc2ccccc2)C1	23%	-10%	-1%	2%	-5	8%
O=C(N/N=C/c1cc(Br)c(Br)o1)c1cc2ccccc2o1	-26%	4%	u	u	+	-9%
CCCCCc1ccc(OCCC[n+]2ccccc2)c(CCCCC)c1	10µM*	18µM*	u	7.1µM*	-99*	-4%
CCN(CC)C1CCN(C(=O)c2cnn(-c3nccc(-c4ccco4)n3)c2C(C)C)C1 (stereo not drawn)	x	-2%	x	x	x	x
O=C(Nc1ccc2nc(-c3ccccc3)[nH]c2c1)c1ccco1	u	19%	u	u	-67*	0%
Cn1c2ccc(F)cc2c2nnc(SCCN3CCCCC3)nc21	11µM*	-7%	-6%[46.1 µM]	1%[46.1 µM]	-86*!	1%
CCOC(=O)N1CCN(S(=O)(=O)c2ccc(C)c([N+](=O)[O-])c2)CC1	-12%	-21%	6%	u	-62*	-1%
Cc1cc(C)cc(NC(=O)c2cnn(-c3ccccc3)c2C2CCNCC2)c1	-1%	-12%	x	x	-86*	2%
COc1ccc(CNC(=O)CNC(C)c2ccc(F)cc2)cc1 (stereo not drawn)	8%	-17%	x	x	13	-1%
CCC(C)N(CC(=O)Nc1cccc(C)c1C)C(=O)CCl (stereo not drawn)	1.3µM*	16µM*	3.2µM*	7%[46.1 µM]	x	-1%
CSc1ccc(C2c3c(-c4ccccc4O)n[nH]c3C(=O)N2Cc2ccncc2)cc1 (stereo not drawn)	x	-5%	u	u	-26	x
CCc1ccccc1NC(=O)c1ccc(Cn2nc(N3CCN(c4ccccc4)CC3)ccc2=O)o1	x	u	-9%[46.1 µM]	x	-75*	x
COc1ccc(F)cc1S(=O)(=O)Nc1ccc2c(c1)CCCN2C(=O)c1cccs1	x	0%	-8%[46.1 µM]	x	-75*	x
O=C(Nc1ccccc1F)Nc1ccccc1N1CCCCC1	14µM*	u	u	-17%	-83*	-2%
CC(=NNC(=O)c1ccncc1)c1ccccc1O	4.5µM*	5%	u	3.2µM*	-98*	x
SMILES	HCV inhibitor	FMDV antiviral	Lassa entry inh	MARV entry inh	HCMV antiviral	SARS PLP yeast
CC1CCC2C(=O)N(c3ccc(Cc4ccncc4)cc3)C(=O)C2C1 (stereo not drawn)	u	u	u	u	-75*	0%
COc1ccc(S(=O)(=O)N(CC(=O)Nc2cc(C)cc(C)c2)c2ccc(Cl)cc2)cc1	x	0%	8%[46.1 µM]	-16%[46.1 µM]	-32	x
COc1cc(/C=C/c2ccc3cccc([N+](=O)[O-])c3n2)ccc1OCC(=O)O	8%	30%	x	x	0	1%
CC(=O)c1cc(-c2ccc(F)cc2)n(CC(=O)NC2CCCCCC2)c1C	x	2%	9%[46.1 µM]	x	0	x
C=CCn1c(SCC(=O)Nc2ccc(OC)cc2)nc2c([nH]c3ccccc32)c1=O	21%	0%	-15%	14%	73	-4%
Nc1ccn(CC(=O)NCCCc2ccccc2)c(=O)n1	-9%	-2%	x	x	-81*	5%
CC(=O)Nc1ccc(C(=O)N/N=C/c2cc(Br)cc(Br)c2O)cc1	-8%	-14%	u	10µM*	-8	0%
COc1ccc(C(C)=O)cc1COC(=O)c1cnc(Cl)c(Cl)c1	11µM*	u	x	-1%[46.1 µM]	71	-3%
CC1CCCN(C(=S)SCC(=O)c2cc(Br)cc(Br)c2O)C1 (stereo not drawn)	-15%	-15%	14%	15%[46.1 µM]	30	0%
Cc1cc(C)c2c(C)c(C(=O)N3CCC(c4nc5ccccc5s4)CC3)oc2c1	x	-24%	-6%[46.1 µM]	-15%[46.1 µM]	17	x
Cc1ccc(S(=O)(=O)N2CCCCC2)cc1NC(=O)C1COc2ccccc2O1 (stereo not drawn)	x	u	x	x	11	x
CC(C)c1ccc2occ(CC(=O)N(Cc3ccc(F)cc3)C3CCS(=O)(=O)C3)c2c1 (stereo not drawn)	x	-24%	1%[46.1 µM]	-27%[46.1 µM]	-64*	x
O=C(Nc1ccccc1OC(F)F)c1ccn2ccnc2n1	x	x	x	x	9	x
COC(=O)c1ccc(NC(=O)c2nc(S(=O)(=O)Cc3cccc(C)c3)ncc2Cl)cc1	u	28µM*	u	u	-101*	-7%
Cc1cc(C)nc(Sc2ncnc(N)c2[N+](=O)[O-])n1	22µM*	13µM*	-13%	u	u	0%
CC(C)OCCCn1c(=O)c2ccccc2n2c(-c3ccccc3)nnc12	x	-15%	1%[46.1 µM]	-14%[46.1 µM]	-13	x
COc1ccc(-c2ccnc(-n3ncc(C(=O)NC(C)(C)CO)c3C3CC3)n2)cc1F	x	43%	x	x	x	x
C(=N\Nc1nc(N2CCOCC2)nc(N2CCOCC2)n1)/c1ccncc1	2%	-8%	-3%	u	8	-8%
COc1ccc(-c2csc(-c3nc(-c4ccc(Br)s4)cs3)n2)cc1F	x	5%	-2%[46.1 µM]	23%[46.1 µM]	3	x
Cc1ccn2c(-c3csc(NCc4ccco4)n3)c(C)nc2c1	u	u	0%	0%	-68*	19%
COC(=O)N/N=C/c1cn(CCCOc2ccccc2)c2ccccc12	u	u	u	16µM*	70	7%
CCn1nc(C)c(NC(=O)/C=C/c2ccc(OC)c(COc3ccc(Cl)cc3Br)c2)c1C	u	0%	u	u	-64*	15%
